# High-throughput results as filed in PubChem.
# IL-1B inflam inh: qHTS for Inhibitors of Inflammasome Signaling: IL-1-beta AlphaLISA Primary Screen | THP-1 LPS/ATP IL-1B secretion, AlphaLISA, 16 h; hits give low values | activity change, % at 57.5 µM | 360,000 compounds, 4.7% hits; in the data active = activity change below about -50%; inconclusive = mostly about -30% to -49%; also: % is scaled to controls: 0 for no effect and ±100 for the full control effect
#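 THP-1 cells pretreated 1 hr with compounds (up to 57.5 uM final), then stimulated with LPS (250 ng/mL final) plus ATP (1.25 mM final); secreted IL-1B measured by AlphaLISA after 16 hr, decreased signal indicating inhibition.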
# TDP1 inh: qHTS Assay for Inhibitors of Tyrosyl-DNA Phosphodiesterase (TDP1); Tyrosyl-DNA phosphodiesterase 1 (Homo sapiens), Q9NUW8; recombinant TDP1, AlphaScreen DNA substrate cleavage; Potency, µM (top dose mostly 130 µM), for the others: at the top dose activity change, negative = inhibition, hits mostly inhibitors; 350,000 compounds, 0.28% hits; AID 485290, 2010; also: potency is read from the fitted curve at half-maximal effect; % is scaled to controls: 0 for no effect and ±100 for the full control effect; nearly all actives have a fitted effect of over 40% in size
# Target sequence (Q9NUW8 whole entry, looked up): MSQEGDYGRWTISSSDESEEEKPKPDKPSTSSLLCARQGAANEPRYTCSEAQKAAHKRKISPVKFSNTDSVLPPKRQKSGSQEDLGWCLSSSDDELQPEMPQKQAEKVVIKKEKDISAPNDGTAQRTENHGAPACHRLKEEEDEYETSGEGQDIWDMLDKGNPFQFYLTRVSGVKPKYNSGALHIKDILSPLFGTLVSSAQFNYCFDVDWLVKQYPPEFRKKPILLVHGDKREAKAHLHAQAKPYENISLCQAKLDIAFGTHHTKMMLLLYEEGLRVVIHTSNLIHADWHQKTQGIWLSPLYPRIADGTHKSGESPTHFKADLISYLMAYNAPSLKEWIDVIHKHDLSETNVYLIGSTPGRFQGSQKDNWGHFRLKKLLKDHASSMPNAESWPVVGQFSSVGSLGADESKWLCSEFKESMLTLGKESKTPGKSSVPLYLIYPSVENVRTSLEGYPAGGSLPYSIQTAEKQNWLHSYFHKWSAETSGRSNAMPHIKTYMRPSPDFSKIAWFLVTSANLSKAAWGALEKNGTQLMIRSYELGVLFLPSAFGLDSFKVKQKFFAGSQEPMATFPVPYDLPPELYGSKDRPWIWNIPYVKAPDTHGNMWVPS
#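 Compounds were preincubated with Tdp1 (1 nM final) for 15 min at room temperature before substrate (15 nM final) started a 5 min reaction; beads (10 ug/ml final) were then added for 10 min before AlphaScreen detection.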
# TGFb SMAD3 inh: qHTS for Inhibitors of TGF-b; HepG2 CAGA-GFP TGF-b/SMAD3 reporter, GFP fluorescence, 18 h; TGF-beta stimulated, 500 pg/mL final; Potency, µM (doses to about 46.1 µM), for the others: top-dose activity, negative = inhibition, most hits filed as inhibitors; 410,000 compounds, 1.2% hits; AID 588855, 2011; also: potency is read from the fitted curve at half-maximal effect; % is scaled to controls: 0 for no effect and ±100 for the full control effect; nearly all actives have a fitted effect of over 65% in size
#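 First, reporter cells (HEPG2 CAGA-GFP) rested 2 h at 37 degrees C. Next, compounds were pinned in and TGF-beta added to 500 pg/mL final. After 18 h, GFP was imaged per cell and summed per well.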
# DT40 TDP1 no CPT: qHTS for Inhibitors of human tyrosyl-DNA phosphodiesterase 1 (TDP1): qHTS in cells in absence of CPT; DT40 Tdp1-/- hTDP1 cells, no CPT, ATP luminescence, 48 h; Potency, µM (doses to about 46.2 µM), inactives show at the highest dose activity change, negative = growth inhibition, hits mostly inhibitors; 420,000 compounds, 15% hits; also: potency is read from the fitted curve at half-maximal effect; % is scaled to controls: 0 for no effect and ±100 for the full control effect; nearly all actives have a fitted effect of over 55% in size
#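 A cellular qHTS used chicken DT40 cells lacking endogenous Tdp1 but carrying stably transfected human TDP1. Compounds were applied without camptothecin, and cell growth kinetics were judged by ATP-dependent luminescence after ≥48 hr.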
# DT40 TDP1 CPT: qHTS for Inhibitors of human tyrosyl-DNA phosphodiesterase 1 (TDP1): qHTS in cells in presence of CPT; 420,000 compounds, 12% hits; Potency, µM (series often up to 46.2 µM), without a hit: at the highest dose activity change, negative = growth inhibition, most hits filed as inhibitors; chicken DT40 Tdp1-/-;hTDP1 cells + 20 nM CPT, ATP luminescence, 48 h; AID 686979, 2013; also: potency is read from the fitted curve at half-maximal effect; % is scaled to controls: 0 for no effect and ±100 for the full control effect; nearly all actives have a fitted effect of over 55% in size
#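 Chicken DT40 Tdp1-/- cells stably complemented with human TDP1 were seeded at 400 cells/well in medium containing 20 nM camptothecin, exposed to pin-transferred compounds, and grown at 37 °C for at least 48 hr. Viability was read as ATP luminescence.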
# HepG2 viability: qHTS for Inhibitors of TGF-b: Cytotox Counterscreen; 410,000 compounds, 0.76% hits; HepG2 CAGA-GFP viability, ATP luminescence, 18 h; Potency, µM (series often up to 46.1 µM), for inactives: at the highest dose activity change, negative = cytotoxicity, most hits filed as cytotoxic; also: potency is read from the fitted curve at half-maximal effect
#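 CellTiter-Glo luminescence gave cytotoxicity after 18 hours at 37 degrees C. The cells were HepG2 CAGA-GFP in 1% FBS DMEM, stimulated with 500 pg/mL TGF-beta after compound addition. %Activity was normalised to no-cell wells (complete cell-killing) and DMSO (no toxicity), and curves were fitted and classified.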
# Starred values were filed as active, the others as inactive; ? = inconclusive; / = no result shown; [ ] = remark or other dose. This is a sample that favours compounds with a hit; in the whole collection about 18% have one here. Unless noted, calls follow the shape of the dose curve; as a rule, active = well fitted curve in the direction sought with a large enough effect; inconclusive = small, poorly fitted or top-dose-only effect, or another doubt; inactive = no such curve, though single readings can be large; an effect the other way counts as inactive or inconclusive.
SMILES,IL-1B inflam inh,TDP1 inh,TGFb SMAD3 inh,DT40 TDP1 no CPT,DT40 TDP1 CPT,HepG2 viability
OC1c2ccccc2N=C2CCCN21 (stereo not drawn),/,13%,/,/,/,/
O=C(O)C1CC=CCC1C(=O)Nc1ccccc1Cl (stereo not drawn),10,4%,1%,23µM*,?,7%
Cc1ccc2c(c1)N(Cc1ccccc1)C(=O)C(C)S2 (stereo not drawn),27,/,4%,-12%,-14%,-4%
O/N=C/c1cc(Cl)ccc1OCc1cccc2ccccc12,/,-2%,/,/,/,/
CCN(CC)c1ccc(NC(=O)CSc2nc(-c3cccs3)cc(C(F)(F)F)n2)cc1,/,4%,6%,?,?,-2%
COc1ccc(/C=N/NC(=O)Cc2cc(OC)c(OC)cc2[N+](=O)[O-])cc1,0,5%,7%,-9%,-7%,-7%
Cc1cc(C)c(NC(=O)C2CCCN(S(=O)(=O)c3c(C)noc3/C=C/N(C)C)C2)c(C)c1 (stereo not drawn),-13,9%,-11%,3%,-7%,-15%
Cc1c(C(=O)NCCC2CCCN2C)cnn1-c1nccc(-c2ccccc2F)n1 (stereo not drawn),/,/,/,-16%,-2%[9.04 µM],/
CCOC(=O)/C(=C\Nc1ccc(OC(F)(F)F)cc1)Sc1ncc(C(F)(F)F)cc1Cl,-12,2%,-18%,12µM*,16µM*,0%
CCN(CC)CCN(C(=O)c1ccc(C(=O)c2ccccc2)cc1)c1nc2cc3c(cc2s1)OCO3,-55*,10%,-2%,?,?,-8%
CC(C)[C@@H](C(=O)N1CCN(Cc2ccc3c(c2)OCO3)CC1)n1nnc2ccccc2c1=O,0,4%,-3%,13µM*,21µM*,-12%
COc1cc(NC(=O)CSc2ccc(-c3sc(-c4ccccc4)nc3C)nn2)cc(OC)c1,/,5%,2%,16µM*,-87%,-1%
COCCc1ccc(OC2(C)CCN(Cc3cccn3-c3nccs3)C2)cc1 (stereo not drawn),-4,/,0%,?,?,-7%
COc1ccc(Cl)cc1NC(=S)N1CCCC1,9,7%,0%,-10%,14%,1%
CCN(CC)S(=O)(=O)c1ccc2oc(C(=O)NC3CCCc4ccccc43)c(C)c2c1 (stereo not drawn),-1,6%,-10%,10µM*,15µM*,-27%
COc1ccc(C)cc1S(=O)(=O)N1CCC(C(=O)NCCC2=CCCCC2)CC1,24,-1%,2%,?,?,-2%
CCc1nc2sc3c(N4CCCCC4)ncnc3c2c2c1CCCC2,/,2%,12%,-5%,-6%,0%
COc1ccc(-c2nc3ccccc3c(=O)n2Cc2ccccc2)cc1OCc1ccc(NC(C)=O)cc1,/,3%,/,/,/,/
O=C(Cn1cnc([N+](=O)[O-])n1)N/N=C/c1ccccc1O,166,7%,-24%,16µM*,16µM*,3%
COc1ccc(Nc2nc(-c3c[nH]c4ccccc34)cs2)cc1,-78*,11%,-4%,-23%,-12%,7%
CC(=O)NC(Cc1ccc(Cl)cc1)C(=O)NCC(N)C(=O)c1ccccc1 (stereo not drawn),/,/,/,?,16µM*,/
CCCN1Cc2cccc(C(=O)N3CCN(c4cc(Cl)ccc4C)CC3)c2C1=O,?,7%,-28%,13µM*,?,-32%
COc1cc(C(C)=O)ccc1Oc1ncnc2c1cnn2-c1ccc(C)c(C)c1,-13,0%,1%,15µM*,12µM*,14%
CC1=C(C(=O)NCc2cccc(Br)c2)C2(CCCCC2)OC1=O,/,1%,?,23µM*,15µM*,-3%
COc1ccc(S(=O)(=O)N2CCOCC2)cc1C(=O)N1CCCC1,8,0%,1%,0%,1%,-30%
SMILES,IL-1B inflam inh,TDP1 inh,TGFb SMAD3 inh,DT40 TDP1 no CPT,DT40 TDP1 CPT,HepG2 viability
Cc1cccc(-c2noc(C(C)NC(=O)c3ccco3)n2)c1 (stereo not drawn),45,-1%,27%,-26%,2%,13%
CC1(C)O[C@@H]2[C@H](O1)[C@@H](CO)O[C@H]2n1cnc2c(=O)[nH]cnc21,-6,1%,-3%,-5%,29µM*,-4%
Cc1cc(=O)oc2cc(OCC(=O)Nc3ccc(CN4CCOCC4)cc3)c(Cl)cc12,-15,1%,-4%,-5%,?,-19%
CCc1nc(N2CCCCC2)c2oc3ccccc3c2n1,-8,-1%,9%,?,?,-48%
O=C1NC2(CCCCC2)OC12CCCCC2,22,/,-14%,-4%,10%,-16%
COc1ccccc1NC(=O)c1cnn(-c2ccccc2)c1-n1cccc1,/,-5%,-23%,18µM*,18µM*,-1%
O=C(Nc1ccc(F)cc1F)NC1CCN(S(=O)(=O)c2ccc(F)cc2)CC1,-9,2%,-24%,?,-21%,-5%
COc1ccc(N(C(=O)c2ccncc2)S(=O)(=O)c2ccc3c4c(cccc24)C(=O)N3C)cc1,-14,-5%,?,?,18µM*,-38%
CCN(c1ccc(OC)cc1)S(=O)(=O)c1nnc(NC(=O)c2ccco2)s1,?,6%,-10%,-7%,-22%,0%
CC1(C)C2CCC1(C)C1(C2)NC(=O)c2ccccc2O1 (stereo not drawn),68,-3%,-12%,-28%,-1%,5%
CCCc1nc2ccccc2c(=O)n1CC(=O)c1ccc(F)cc1,-13,/,1%,?,?,-13%
